Mito fusion yeast = qHTS Assay for Small Molecule Inhibitors of Mitochondrial Division or Activators of Mitochondrial Fusion. AID 485298, 2010. Potency, µM (doses to about 46.1 µM), inactives show top-dose growth rescue (activation), usual class: activators. 0.23% of 320,000 active. S. cerevisiae fusion-defective mutant growth rescue, CellTiterGlo 48 h; also: % of control where 0% means no effect; nearly all actives have a fitted effect of over 45% in size
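Read-out: ATP-based luminescence (CellTiterGlo, 10 min ambient) reporting growth of fusion-defective ts yeast after 48 hours at 37C on glycerol/ethanol YPEG medium in the presence of compound.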
FUS yeast rescue = qHTS for Suppressors of FUS Proteinopathy: Primary screen using FUS-linked yeast assay; S. cerevisiae FUS-expressing, growth rescue, OD600, 24 h; Potency, µM (doses to about 76.6 µM), actives largely listed as activators; 0.24% of 390,000 active; AID 1347120, 2019;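 also: plate controls were DMSO vehicle for no effect and reference control for full effect; nearly all actives have a fitted effect of over 55% in size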
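Restored growth of FUS-toxic S. cerevisiae, read as 600 nm absorbance after 24 h at 30C in galactose medium (starting OD 0.005). Controls CP55940 and DMSO.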
Abeta yeast res = qHTS for compounds that reverse cellular toxicity of Amyloid beta (A-beta) peptide in yeast: Primary Screen | yeast expressing A-beta42, growth rescue, OD600, 48 h; response scale: 0% DMSO, 100% iron-clioquinol control | Potency, µM (titrated, usually from 46.1 µM), actives largely listed as activators | 0.063% of 410,000 active | AID 1347071, 2019; also: nearly all actives have a fitted effect of over 55% in size
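Yeast growth medium received pinned compounds, then yeast cells expressing toxic A-beta were added; plates incubated at 30 C for 48 hr. Growth read as absorbance at 600 nm, normalized to DMSO and equimolar FeCl3 plus clioquinol controls.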
aSyn yeast inh = qHTS of alpha-syn Inhibitors; Yeast expressing alpha-synuclein, growth rescue, BacTiter-Glo, 24 h; Potency, µM (doses to about 46.1 µM), for inactives: at the highest dose growth rescue (activation), most hits filed as activators; 0.14% of 370,000 active; also: % of control where 0% means no effect; nearly all actives have a fitted effect of over 65% in size
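Screening used galactose-induced yeast with toxic alpha-synuclein levels, exposed to compound for 24 hr at 30 deg C. Cell growth, read with BacTiter-Glo luminescence, gave the measured signal.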
TDP43 rescue = qHTS of TDP-43 Inhibitors. TDP-43 expressing yeast growth rescue, BacTiter-Glo, 24 h. AID 652104, 2013. 1.8% of 410,000 active. Potency, µM (highest dose often 46.1 µM), for inactives: top-dose growth rescue (activation), most hits filed as activators; also: % of control where 0% means no effect; nearly all actives have a fitted effect of over 50% in size
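Growth rescue of TDP-43-toxic yeast measured as ATP luminescence (BacTiter-Glo). Cells grown to mid-log in raffinose, induced in galactose at OD600=0.02, exposed to compound 24 hr at 30 deg C.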
The depositor's hits bear a star. Shown are actives, neighbours in structure and some others; about 2.2% of the full set was active somewhere. Calls follow the shape of the dose curve; as a rule, active = well fitted curve in the direction sought with a large enough effect; inconclusive = small, poorly fitted or top-dose-only effect, or another doubt; inactive = no such curve, though single readings can be large; an effect the other way counts as inactive or inconclusive. Potency is read from the fitted curve at half-maximal effect.

`Cc1nc(C)c(-c2ccc(SCc3cccc(F)c3)nn2)s1` gave Mito fusion yeast inconclusive, FUS yeast rescue inactive, Abeta yeast res inactive, aSyn yeast inh -8% and TDP43 rescue 20µM*.
Screening O=C(Nc1ccc(Oc2ccccc2)cc1)c1csc(COCCO)n1 returned FUS yeast rescue inactive, Abeta yeast res inactive, aSyn yeast inh 3% and TDP43 rescue 13µM*.
O=C(O)C1C2CCC(CC2)C1C(=O)N1CCN(Cc2ccc(F)cc2)CC1 (stereo not given) was read as Mito fusion yeast -2%, FUS yeast rescue inactive, Abeta yeast res inactive, aSyn yeast inh 5% and TDP43 rescue 20µM*.
Screening Cc1ccc(-c2nc3ncccn3c2NC(=O)c2ccc(F)cc2)cc1 returned FUS yeast rescue inactive.
`O=[N+]([O-])c1ccc(Sc2ccccc2)nc1` gave Mito fusion yeast 4%, FUS yeast rescue inactive, Abeta yeast res inactive, aSyn yeast inh -2% and TDP43 rescue 8%.
Screening Cn1nc(C(=O)N2CCN(c3cccc(Cl)c3)CC2)c2c1-c1ccccc1S(=O)(=O)C2 returned Mito fusion yeast 11µM*, FUS yeast rescue inconclusive, Abeta yeast res inactive, aSyn yeast inh 3% and TDP43 rescue 22µM*.
Screening Cc1ccc(Cl)cc1NC(=O)c1ccc(Cn2cc(Cl)cn2)cc1 returned Mito fusion yeast 20µM*, FUS yeast rescue inactive, Abeta yeast res inconclusive, aSyn yeast inh 4% and TDP43 rescue 4%.
Screening Cc1ccc([C@@H]2CC=C(C(=O)O)[C@H](c3cccc(F)c3)N2S(=O)(=O)c2ccccc2C)cc1 returned FUS yeast rescue inactive, Abeta yeast res inactive, aSyn yeast inh -6% and TDP43 rescue 17%.
For COc1cc(NC(=O)c2cccc3c(-c4cccnc4)coc23)cc(OC)c1OC the results were FUS yeast rescue inactive, Abeta yeast res inactive, aSyn yeast inh 0% and TDP43 rescue 16%.
`CC(=O)OCC(=O)Nc1ccc(N=Nc2ccccc2)cc1` gave Mito fusion yeast 7%, FUS yeast rescue inactive, Abeta yeast res inactive, aSyn yeast inh -15% and TDP43 rescue 11µM*.
CN1CCN(C(=O)C[C@H]2CC[C@H]3[C@@H](COC[C@@H](O)CN3Cc3cccc(F)c3)O2)CC1 was read as FUS yeast rescue inactive, Abeta yeast res inactive, aSyn yeast inh 0% and TDP43 rescue 7%.
`Cc1ccc(-c2csc(C(O)c3ccccc3)n2)cc1C` (stereo not given) gave FUS yeast rescue inactive, Abeta yeast res inactive, aSyn yeast inh inconclusive and TDP43 rescue 25µM*.
For COC(=O)c1ccc2nc(-c3ccco3)c(Cc3cccc(F)c3)n2c1 the results were FUS yeast rescue inactive, Abeta yeast res inactive, aSyn yeast inh inconclusive and TDP43 rescue 14µM*.
For CCOc1cc(C2c3c(oc4ccc(F)cc4c3=O)C(=O)N2Cc2ccco2)ccc1O (stereo not given) the results were FUS yeast rescue inactive, Abeta yeast res inactive and TDP43 rescue 14%.
Screening O=C(O)c1ccc(N/N=C/C(Br)=C/c2ccccc2)cc1 returned Mito fusion yeast -3%, FUS yeast rescue inactive, Abeta yeast res inactive, aSyn yeast inh -30% and TDP43 rescue 11µM*.
`CCOC(=O)/C(C#N)=C1/SC(C)C(=O)N1c1ccc(Br)cc1` (stereo not given) gave Mito fusion yeast 0%, FUS yeast rescue 22µM*, Abeta yeast res inactive, aSyn yeast inh 0% and TDP43 rescue 0%.
Screening COC(=O)[C@]12C[C@H](CC(=O)NCc3ccc(OC)c(OC)c3)C(=O)N(Cc3ccco3)C1=C[C@H](C1CCCC1)O[C@@H]2C returned FUS yeast rescue inactive.
Screening CC(C)(C)OC(=O)[C@H](Cc1ccccc1)NC(=O)c1nc[nH]c1C(=O)NC1CCN(C(=O)OC(C)(C)C)CC1 returned Mito fusion yeast 6%, FUS yeast rescue inconclusive, Abeta yeast res inactive, aSyn yeast inh -14% and TDP43 rescue 1%.
For O=C(N/N=C/C(Br)=C/c1ccccc1)NC1CCCCC1 the results were Mito fusion yeast -39%, FUS yeast rescue inactive, Abeta yeast res inactive, aSyn yeast inh 10% and TDP43 rescue inconclusive.
`Oc1cccc(Nc2ccccc2)c1` gave Mito fusion yeast 10%, FUS yeast rescue inactive, Abeta yeast res inactive, aSyn yeast inh 13% and TDP43 rescue 13µM*.
`O=C(c1ccc(N2CCN(C(=O)c3ccc(F)cc3F)CC2)cc1)c1cccc(F)c1` gave Mito fusion yeast -6%, FUS yeast rescue inactive, Abeta yeast res inactive, aSyn yeast inh 10% and TDP43 rescue 18µM*.
CCCCCCCCN1C(=O)[C@@H](CC(=O)NCCCN2CCCC2=O)C[C@@]2(C(=O)OC)C1=C[C@H](C(C)C)O[C@@H]2C1CC1 was read as FUS yeast rescue 18µM*.
Screening Cc1cccc(C)c1NC(=O)C1(C)CN(S(C)(=O)=O)CC(=O)N1CCCn1ccnc1 (stereo not given) returned FUS yeast rescue inactive, Abeta yeast res inactive, aSyn yeast inh -1% and TDP43 rescue -28%.
Screening COc1ccc(NC(=S)N2CCC(c3ccc(C)cc3)C2)cc1 (stereo not given) returned Mito fusion yeast -5%, FUS yeast rescue inactive, Abeta yeast res inconclusive, aSyn yeast inh 9% and TDP43 rescue 8%.
CCCOc1cc(C)c(S(=O)(=O)NCc2cccs2)cc1C was read as FUS yeast rescue inactive, Abeta yeast res inactive, aSyn yeast inh 10µM* and TDP43 rescue 20µM*.
COc1ccc(NCc2ccc([N+](=O)[O-])s2)c(OC)c1 was read as Mito fusion yeast 7%, Abeta yeast res inactive, aSyn yeast inh 17% and TDP43 rescue 10µM*.
For Cn1ccsc1=NC(=O)c1ccc(Cl)cc1 the results were Mito fusion yeast 5%, FUS yeast rescue inactive, Abeta yeast res inactive, aSyn yeast inh -6% and TDP43 rescue 11µM*.
Screening Brc1ccc(-c2nn3c(-c4ccccc4)nnc3s2)cc1 returned FUS yeast rescue inactive.
`Fc1ccc(CNC(=S)NCc2ccccc2)cc1` gave Mito fusion yeast -15%, FUS yeast rescue inactive, Abeta yeast res inconclusive, aSyn yeast inh -5% and TDP43 rescue inconclusive.
`CCOC(=O)CSc1nnc2c3ccccc3n(C)c2n1` gave Mito fusion yeast -2%, FUS yeast rescue inactive, Abeta yeast res inactive, aSyn yeast inh -1% and TDP43 rescue 13µM*.

Screening results: PubChem BioAssay, National Center for Advancing Translational Sciences (NCATS)
